Results on 24 compounds are retold here after PubChem BioAssay.

A number with no mark means an inactive call.
Also: test concentration not given here.

A short description of the first assay: S. cerevisiae RM11-1a growth modifiers, primary screen, strain RM11-1a, OD600, basal, 24 h (AID 1177).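 Also: cultures grown under basal conditions with no added stressor.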 The conditions noted are these: OD600, 24 h, higher = more signal, called active from +8 up or from −8 down.
`CC1CC/C=C\[C@H]2OC34C=CCN(CCN5CCOCC5)C(=O)[C@H]3N(C(CO)C(C)C)C(=O)[C@@H]4C2C(=O)O1` (some centres undefined): the z-score is -0.459.
For `COc1ccc([Si](C)(C)[C@H]2[C@H](CC(=O)N(CCO)Cc3ccccc3)O[C@@]3(C(=O)N(c4ccccc4)c4ccccc43)[C@@H]2C)cc1`, the z-score is 0.29.
Turning to `C=CCNC(=O)[C@H]1[C@@H]2C(=O)O[C@@H](c3ccccc3)[C@@H](c3ccccc3)N2[C@@H](c2ccc(O)cc2)[C@]12C(=O)Nc1ccc(C#CCC(C(=O)OC)C(=O)OC)cc12`, the z-score is 0.249.
Turning to `CC[C@@H]1C=C(C(=O)O)[C@H](c2cccc(Cl)c2)N1S(=O)(=O)c1ccc(C)cc1`, the z-score is -0.285.
On the same count and under the same terms, under `C=CCOC(=O)[C@H]1[C@@H]2C(=O)O[C@@H](c3ccccc3)[C@@H](c3ccccc3)N2[C@@H](c2ccc(OCCOC(=O)[C@H]3C[C@H]4C(=O)NCC(=O)N4[C@H]3c3ccc(O)cc3)cc2)[C@]12C(=O)Nc1ccccc12` stands 2.99; under `OCCCc1cc[n+](Cc2cc3c(cc2Br)OCO3)cc1`, -0.126.
With `COc1ccc([Si](C)(C)[C@@H]2[C@@H](CC(=O)N(CCO)Cc3ccccc3)O[C@]3(C(=O)N(Cc4cccc(I)c4)c4ccccc43)[C@H]2C)cc1`, the z-score was 2.64.

A short description of the next assay: E. coli acrAB mutant growth effects, primary screen, E. coli filamentation inducers, strain DRC39, OD650, 24 h (AID 1178).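 Also: growth measured as culture turbidity by optical density at 650 nm.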 The conditions noted are these: higher = more signal, called active from +8 up or from −8 down.
Regarding `COc1ccc(C(=O)Nc2ccc(CN3C(=O)[C@]4(O[C@H](CC(=O)N(CCO)Cc5ccccc5)[C@@H]([Si](C)(C)c5ccc(OC)cc5)[C@@H]4C)c4ccccc43)cc2)cc1`, the z-score is -0.225.
With `Cc1ccc(S[C@]2(C(=O)NC(C)C)CC(=O)N(Cc3ccccc3)[C@@H]2c2ccc(CO)cc2I)cc1`, the z-score was -0.0759.
Turning to `C=C(CCCC)C(=O)CC[C@@H](OC(C)=O)c1ccc(OCCO)cc1`, the z-score is 0.227.
Still for that read-out and setting: under `COC(=O)[C@@]1(Cc2ccc(F)cc2)[C@H]2c3cc(C(=O)N4CCCC4)n(CCc4c[nH]c5cc(F)ccc45)c3C[C@H]2CN1C(=O)c1ccccc1` stands -0.426.
Still for that read-out and setting: under `C=CCN1C(=O)[C@]2(O[C@H](CCO)[C@@H]([Si](C)(C)c3ccc(OC)cc3)[C@@H]2C)c2cc(N3C(=O)c4ccccc4Oc4ccccc43)ccc21` stands 0.229; under `COC(=O)C(CC#Cc1ccc2c(c1)[C@]1(C(=O)N2)[C@H](c2ccc(OCCO)cc2)N2[C@H](c3ccccc3)[C@H](c3ccccc3)OC(=O)[C@H]2[C@@H]1C(N)=O)C(=O)OC`, 0.448; under `CC(C)N1C(=O)[C@@]2(Cc3ccccc31)c1ccccc1C(=O)N(Cc1ccccc1C(F)(F)F)[C@H]2c1ccc(CO)cc1`, -0.0949.
Consider `C=C(C(=O)CC[C@@H](OC(=O)c1ccccc1-c1ccccc1C(=O)O)c1ccc(OCCO)cc1)C(C)C`, for which the z-score is -0.166.
Turning to `COc1ccc(CCNC(=O)[C@@]2(C)c3ccccc3C(=O)N(Cc3ccc(OC(F)(F)F)cc3)[C@H]2c2ccc(CO)cc2)cc1`, the z-score is 0.0466.
With `[N-]=[N+]=NCc1ccccc1[C@H]1OC(c2ccc(OCCCO)cc2)=N[C@@]1(Cc1ccccc1N=[N+]=[N-])C(=O)O`, the z-score is -0.539.
Regarding `CC(C)c1ccc(NN2C(C(O)C3CCCCC3)C=CC3C(=O)N(c4ccccc4)C(=O)C32)cc1` (centres undefined), the z-score is -0.148.
On the same count and under the same terms, under `CC(CO)N1C(=O)[C@@H]2[C@H]3C(=O)OCC=C[C@H]3OC23C=CCN(c2ccc4ccccc4c2)C(=O)[C@@H]13` (some centres undefined) stands -0.398; under `O=C1O[C@H](c2ccccc2)[C@H](c2ccccc2)N2[C@H]1[C@@H](C(=O)O)[C@]1(C(=O)Nc3ccccc31)[C@H]2c1ccc(OCCO)cc1`, -0.545.
For the compound `C=CCNC(=O)[C@@H]1[C@H]2C(=O)O[C@H](c3ccccc3)[C@H](c3ccccc3)N2[C@H](c2ccc(OCCO)cc2)[C@@]12C(=O)N(C(=O)OCCOC)c1ccccc12`, the z-score was 0.446.
On the same count and under the same terms, under `C[C@]1(C(=O)NC2CC2)c2ccccc2C(=O)N(Cc2cc(F)cc(C(F)(F)F)c2)[C@H]1c1ccc(CO)cc1` stands 0.425.
As to `C=CCNC(=O)[C@@H]1[C@H]2C(=O)O[C@H](c3ccccc3)[C@H](c3ccccc3)N2[C@H](c2ccc(O)cc2)[C@@]12C(=O)Nc1ccc(C#CC3=CCCCC3)cc12`, the z-score was -0.33.
In the case of `Cc1cccc([C@H]2C[C@H]3C(Br)=C[C@@]2(CO)C(=O)[C@]32CO2)c1`, the z-score is 0.258.
